Hits are enriched below; roughly 7.5% of the tested compounds scored in any of these assays.
HCMV antiviral: blocks human cytomegalovirus replication; AID 1259415; activity change, negative = inhibition, % at 57.5 µM; actives 4.5% (n = 410,000); HFF cells, HCMV-luciferase reporter, 72 h; hits give low values; in the data active means activity change below about -60%; inconclusive means no clear call, values can overlap the other calls; inactive means above about -39%
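Screen run at 2 compound doses on HFFs infected with reporter HCMV, MOI 1 PFU/cell. Luciferase activity from cell lysates at 72 h post infection gave inhibition relative to buffer-only and Salinomycin wells.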
VACV Venus inh: inhibitors of vaccinia virus (Venus reporter); Vaccinia virus Venus reporter expression, fluorescence; Potency, µM (doses to about 36.5 µM), without a hit: at the top dose activity change, negative = inhibition, most hits filed as inhibitors; actives 0.46% (n = 330,000); calls by dose curve; tested in A549 cells; further: potency means the concentration at half of the fitted maximal effect; nearly all actives have a fitted effect of over 30% in size
FBPA Giardia inh: inhibitors of Giardia lamblia fructose-1,6-bisphosphate aldolase; actives 0.71% (n = 290,000); purified Giardia FBPA; Potency, µM (titrated, usually from 59.6 µM), without a hit: top-dose activity, negative = inhibition, hits mostly inhibitors; further: potency means the concentration at half of the fitted maximal effect; nearly all actives have a fitted effect of over 55% in size
Target sequence (A8B2U2 whole entry, looked up): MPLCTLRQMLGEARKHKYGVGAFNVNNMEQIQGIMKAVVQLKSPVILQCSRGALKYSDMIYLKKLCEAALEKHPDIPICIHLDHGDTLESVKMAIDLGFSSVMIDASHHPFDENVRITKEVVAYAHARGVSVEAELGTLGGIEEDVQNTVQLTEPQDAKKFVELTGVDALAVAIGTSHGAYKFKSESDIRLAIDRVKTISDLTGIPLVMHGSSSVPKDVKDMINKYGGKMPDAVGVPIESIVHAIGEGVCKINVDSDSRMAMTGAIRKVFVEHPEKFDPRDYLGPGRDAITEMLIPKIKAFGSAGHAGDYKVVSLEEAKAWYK
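Giardia FBPA (40 nM reagent) was preincubated 10 min at RT with compound (up to 57.5 uM final), then substrate plus GAPDH/TPI/NAD/arsenate coupling system with diaphorase/resazurin was added; resorufin fluorescence (525/598 nm) was read after 20 min.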
VACV mCherry inh: inhibitors of vaccinia virus infection (mCherry reporter signal); actives 0.63% (n = 310,000); Vaccinia virus mCherry reporter infection, fluorescence; Potency, µM (titrated, usually from 36.5 µM), without a hit: at the highest dose activity change, negative = inhibition, actives largely listed as inhibitors; calls by dose curve; tested in A549 cells; further: potency means the concentration at half of the fitted maximal effect; nearly all actives have a fitted effect of over 35% in size
HCV inhibitor: blocks hepatitis C virus; actives 3.4% (n = 340,000); Huh7.5.1 HCVcc-Cre infection, luciferase reporter, 44 h; AID 651820; Potency, µM (highest dose often 41.8 µM), for the others: at the top dose activity change, negative = inhibition, usual class: inhibitors; further: potency means the concentration at half of the fitted maximal effect
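1,000 cells/well; 4 h culture; + compound; + HCVcc-Cre (~0.5 moi); 44 h; luciferase substrate, RT 15 min; read 15 sec.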
FMDV antiviral: blocks foot and mouth disease virus; FMDV antiviral cell-based qHTS; Potency, µM (highest dose often 57.9 µM), without a hit: at the highest dose activity change, negative = inhibition, hits mostly inhibitors; actives 1.2% (n = 410,000); calls by dose curve; tested in HEK293T cells; further: read-out not given here; potency means the concentration at half of the fitted maximal effect; nearly all actives have a fitted effect of over 45% in size
The depositor's hits bear a star; i = inactive; ? = inconclusive; . = no result shown; + = active, no number; [ ] = dose if it differs, or a comment. Unless noted, the call rests on the fitted dose curve; in most records, active means well fitted curve in the direction sought with a large enough effect; inconclusive means small, poorly fitted or top-dose-only effect, or another doubt; inactive means no such curve, though single readings can be large; an effect the other way counts as inactive or inconclusive. On the % scale 0 is the no-effect control and ±100 the full control effect.

SMILES	HCMV antiviral	VACV Venus inh	FBPA Giardia inh	VACV mCherry inh	HCV inhibitor	FMDV antiviral
CCOC(=O)C(C(=O)NCCCN1CCOCC1)C1CCCCC1 (stereo not given)	-105*	7%	-2%	-6%	23%	-1%
O=C(CCCCn1c(=O)c2ccccc2n(Cc2cccc(F)c2)c1=O)NCc1ccc2c(c1)OCO2	8	-16%	.	-20%	.	-1%
CCCCC[C@@H](C)N1C[C@@H](COCc2ccccc2)Oc2cc(N3CC[C@H](N(C)C)C3)ccc2S1(=O)=O	-63*	-9%	.	-10%	.	-8%
CN(C)C(=O)Oc1ccnc2cc(Cl)ccc12	+	1%	-9%	-11%	-7%	-12%
CC1CCCN(C(=O)COC(=O)CNC(=O)c2sc3ccccc3c2Cl)C1 (stereo not given)	-17	.	.	.	7%	-12%
COc1ccc(NC(=O)C2Cc3c(-c4ccc(Cl)cc4)ccnc3O2)cc1OC (stereo not given)	-78*	-19%	.	?	.	?
O=C(c1ccc(Cl)c(S(=O)(=O)N2CCCC2)c1)N1CCN(Cc2ccccc2)CC1	-10	.	.	.	?	-7%
CN(C)c1ccc(CC(=O)N2CCCC(c3cc(C(=O)Nc4ccc(C(C)(C)C)cc4)no3)C2)cc1 (stereo not given)	-75*	?	.	-15%	.	18µM*
Nc1ccc(-n2nc3ccccc3n2)cc1	70	-2%	.	?	-12%	15%
Cc1cc(C(=O)NCC2CCC3(CCN(Cc4ccc5ccccc5c4)CC3)O2)n(C)n1 (stereo not given)	.	-29%	.	-8%	.	-29%
Cc1ccc(NC(=O)CCC(=O)N2CCSc3ccccc32)cc1	41	-10%	.	i	.	-12%
COc1ccc(-c2nc(NC(=O)c3c(C)noc3C)sc2C)cc1	-61*	-9%	.	-13%	?	?
Cc1cccn2c(=O)c(/C=C(\C#N)C(=O)NC3CCS(=O)(=O)C3)c(N3CCC(C(N)=O)CC3)nc12 (stereo not given)	?	2%	-8%	-4%	5%	0%
COc1cccc(/C=C2\SC(=S)N(CCC(=O)Nc3ccc(O)cc3)C2=O)c1	32	.	-6%	.	?	38%
CC(=O)n1cc(C2CC(=O)OC3=C2CC(=O)C(C)(C)C3)c2ccccc21 (stereo not given)	39	?	.	-24%	.	0%
O=C(Cc1cccs1)N(Cc1cccs1)C1(C(=O)NC2CCCC2)CCCCC1	?	.	5%	.	?	?
CCCOc1ccc(C(=O)NNC(=S)NC(=O)c2cccs2)cc1	?	?	?	10µM*	?	0%
Nc1[nH]c(=S)[nH]c(=O)c1N	.	-7%	.	-14%	.	.
COC(=O)C1=C(c2ccc(OC(F)(F)F)cc2)C[C@@H]2CC[C@H]1N2C(=O)NCc1cccc2ccccc12	-12	?	.	?	10µM*	13µM*
C[C@@H](c1ccccc1)N1C[C@H]2CCCN2c2cc(Br)ccc2S1(=O)=O	-13	-25%	.	i	11µM*	-14%
COc1cc(NC(=O)c2cc([N+](=O)[O-])ccc2NC(=O)CNC2CCCCC2)cc(OC)c1	15	?	-4%	?	?	-6%
Cc1ccc(S(=O)(=O)c2nnn3c2nc(NCc2ccc4c(c2)OCO4)c2sccc23)cc1	5	?	.	?	.	-5%
O=C(/C=C/c1ccc(Cl)cc1)N[C@@]12CCC(=O)[C@@H]3Oc4c(O)ccc5c4[C@@]31CCN(CC1CC1)C2C5	.	?	.	?	.	-11%
COc1ccc(NC(=O)c2cc(OC)c(OC)c(OC)c2)cc1S(=O)(=O)N1CCCCC1	122	-12%	-2%	-18%	?	?
CC(=O)Nc1ccc(NC(=O)C2Cc3c(-c4ccc5c(c4)OCO5)ccnc3O2)cc1 (stereo not given)	-14	6%	.	-13%	.	-19%
SMILES	HCMV antiviral	VACV Venus inh	FBPA Giardia inh	VACV mCherry inh	HCV inhibitor	FMDV antiviral
C=C(C)Cn1c(=O)c2c(nc3n2CCN3c2cccc(Cl)c2C)n(C)c1=O	-34	.	0%	.	?	22µM*
O=C(Cn1ncc(Cl)c(Cl)c1=O)NCC1CCCCC1	-101*	?	8%	-26%	2.8µM*	28µM*
Nc1nonc1-n1nnc(C(=O)N/N=C/c2ccncc2)c1-c1cccs1	+	-5%	.	-18%	12%	26%
COc1ccc(C)cc1S(=O)(=O)Nc1ccc(F)cc1	38	-3%	-6%	-14%	-15%	76%
COc1cc(OC)cc(-c2c(-c3cccs3)c3cc(-c4cnc(OC)nc4)ccc3n2C)c1	-78*	-19%	.	i	?	?
COc1cccc(NC(=O)C2CCOC2=O)c1 (stereo not given)	3	.	.	.	16%	-16%
COc1ccc(N2CCN(Cc3cc(=O)oc4cc(-c5ccccc5)c(O)cc34)CC2)cc1	-80*	-22%	-9%	.	-10%	0%
O=C(Nc1nc2ccccc2[nH]1)c1ccc(Cl)c(S(=O)(=O)N2CCCC2)c1	.	?	19%	-19%	22µM*	?
Oc1ccc(Nc2ccnc3cc(Cl)ccc23)cc1	-12	-2%	-7%	?	-2%	24%
CCOC(=O)/C(C#N)=C/c1c(N2CCN(Cc3ccc4c(c3)OCO4)CC2)nc2c(C)cccn2c1=O	-4	-1%	-8%	-14%	?	-2%
COCOc1ccc(-c2ncc(OC)nc2NC(=O)c2cc(C)oc2C)cc1	27	-1%	.	-12%	.	-10%
COc1ccc(-c2cc(C3CCN(CC(O)C(F)(F)F)CC3)[nH]n2)cc1 (stereo not given)	-18	.	3%	.	-13%	-1%
Cc1nc(C)c(-c2ccc(SCc3ccc([N+](=O)[O-])cc3)nn2)s1	?	.	.	.	32µM*	-29%
Nc1ccc2c(c1)C(=O)c1ccccc1C2=O	27	5%	.	-13%	?	84%
CCCCc1ncc(CN2CCC(n3nccc3NC(=O)c3ccccc3Cl)CC2)[nH]1	18	-12%	.	-6%	9%	-17%
Cc1cc[n+](C)c2ccccc12	.	13%	.	10%	.	.
Cc1cnccc1CN(C)Cc1nc(Cc2ccccc2Cl)no1	-61*	-15%	-5%	-16%	?	?
COC(=O)[C@@H]1CCCN1Cc1ccc2c(c1)CN(Cc1cccn1-c1ccc(Cl)cn1)CCO2	.	1%	.	5%	.	-2%
Cc1ccccc1C(=O)N1CCN(c2ccc(NC(=O)c3ccc4c(c3)OCO4)cc2)CC1	-38	-18%	2%	i	?	13µM*
CCOC(=O)C(NC(=O)C(Cc1ccc(N(CCCl)CCCl)cc1)NC(C)=O)C(C)C (stereo not given)	54	-6%	-9%	i	-14%	-9%
COc1cc(/C=C(/C)[N+](=O)[O-])ccc1OCc1ccccc1Cl	.	11µM*	-6%	?	?	22µM*
COc1ccc(C(=O)NCCS(=O)(=O)N2CCN(C(=O)c3ccco3)CC2)cc1	5	-2%	.	-2%	-2%	-15%

High-throughput results: PubChem BioAssay, National Center for Advancing Translational Sciences (NCATS)
